About 17,000 (4.7%) of roughly 360,000 compounds were called active. Another 5% or so got no clear call; they are omitted. Rule as the data show it: active = activity change below about -50%; inconclusive = mostly about -30% to -49%; inactive = weaker than that. The entries come from a sample that favours actives as a whole.
% is scaled to controls: 0 for no effect and ±100 for the full control effect.

The nature of the assay: qHTS for Inhibitors of Inflammasome Signaling: IL-1-beta AlphaLISA Primary Screen. The note with it: THP-1 LPS/ATP IL-1B secretion, 16 h; at 57.5 µM, hits give low values. An excerpt:
Inflammasomes are a set of intracellular multi-protein complexes that enable autocatalytic activation of inflammatory caspases and drive the innate immune response to counter harmful agents. […] A qHTS assay, based on AlphaLISA technology, was developed to screen the Molecular Libraries Small Molecule Repository (MLSMR) to look for novel inflammasome inhibitors. The assay detects IL-1B using AlphaLISA anti-IL-1B acceptor and donor beads. A decreased emission signal, indicating reduced IL-1B secretion, is the desired outcome for this assay. NIH Chemical Genomics Center [NCGC] NIH Molecular Libraries Probe Centers Network [MLPCN] MLPCN Grant: MH095513 Assay Provider: Shyam Biswal Ph.D., Johns Hopkins University Immunity. 2012 Jul 27;37(1):85-95. PMID: 22819042 [2] Curr Pharm Des. 2012;18(16):2320-8. PMID: 22390695
Three microliters containing 3000 THP-1 cells were dispensed into the wells of solid, white, tissue culture treated Greiner 1,536-well plates. Library compounds and positive control, Glyburide, were pin-transferred (23 nL) by a Kalypsys pin-tool equipped with a 1,536-pin array, resulting in final compound concentration ranges of 2.5 nM to 57.5 uM. After 1 hr of cell culture incubation (37 °C, 5% CO2), 1 microL of 1 microg/mL lipopolysaccharide (250 ng/mL, final) and 5 mM ATP (1.25 mM, final) were added to stimulate the cells. After 16 hr of cell culture incubation with the compounds, 1.5 uL of anti-IL-1B acceptor beads (6 ug/mL, final) and biotinylated antibody (0.6 nM, final) were added to the plate, followed by a 1 hr incubation at ambient temperature. To detect the secreted IL-1B, 1.5 uL of AlphaLISA SA-Donor beads (24 ug/mL, final) were added, followed by 30 min of incubation in the dark at ambient temperature. The AlphaLISA signal was read by a PerkinElmer EnVision plate reader with an ultrasensitive luminescence detector and 1536 Plate HTS AlphaScreen aperture (excitation of 680nm and emission of 615nm).
A general note: Quantitative high-throughput screening tests each substance at several concentrations.
Regarding `COc1ccc(CN2CCN(Cc3cn(C)nc3-c3ccccc3)CC2CCO)c(C)c1C` (stereo not drawn), the activity change is -57.9% (active).

Take `COCCNc1ccc(-c2n[nH]c(=O)c3ccccc23)cc1[N+](=O)[O-]`: the activity change is 20.3% (inactive).

For `CN(C)CCOc1ccc(Cl)cc1C(C)(C)C`, the activity change was -13.6% (inactive).

`CCC(C)(C)n1nnnc1CN1CCN(c2nc3ccc(C)cc3cc2C#N)CC1`: the activity change is -68.2% (active).

For `O=C(NC1CCCCC1)C(c1cc2ccccc2o1)n1c(=O)c(-c2ccco2)nc2ccccc21` (stereo not drawn), the activity change was -2.14% (inactive).

On to `Cn1c(CNC(=O)c2ccco2)nnc1SCC(=O)N1CCN(c2ccccc2)CC1`, for which the activity change is 52% (inactive).

As for `COc1cc(/C=C(\C#N)c2nc3ccccc3[nH]2)ccc1O`, the activity change was -65.7% (active).

As for `CC1Sc2ccc(S(=O)(=O)CCC(=O)NCc3ccccc3Cl)cc2NC1=O` (stereo not drawn), the activity change was 18.9% (inactive).

As to `O=C(Nc1nonc1-c1ccc(Cl)cc1)c1ccco1`, the activity change is 26.6% (inactive).

Consider `CCCC(C)n1[nH]c(=O)c2c(C)cc(C)nc21` (stereo not drawn), for which the activity change is -13.2% (inactive).

For `Oc1ccc(/C=N/N(Cc2ccccc2)c2ccccc2)cc1`, the activity change is -72.7% (active).

Regarding `Cc1nc2nc3c(cn2n1)C(=O)CC(c1ccccc1)C3` (stereo not drawn), the activity change is 20.9% (inactive).

In the case of `Cc1cn(C2CC(O)C(CO)O2)c(=O)n(CCCc2ccccc2)c1=O` (stereo not drawn), the activity change is 0% (inactive).

As for `CC(C)(C)N1CC(c2nc3ccccc3n2Cc2ccc(F)cc2)CC1=O` (stereo not drawn), the activity change is -16.1% (inactive).

As for `C[C@H]1CN([C@@H](C)CO)C(=O)c2cc(-c3cccc(F)c3)cnc2O[C@@H]1CN(C)S(C)(=O)=O`, the activity change was 7.01% (inactive).

For `CCC(C)C(=O)Nc1cc([N+](=O)[O-])ccc1Cl` (stereo not drawn), the activity change is 4.95% (inactive).

Take `CCCCCc1c(-c2ccc(OC)c(OC)c2)ncn1CCc1ccccc1OC`: the activity change is -71.5% (active).

Take `O=C1CSC(=S)N1c1ccc(Cl)c(Cl)c1`: the activity change was 7.49% (inactive).

Turning to `Cc1ccc(C(=O)Nc2c(-c3ccccc3)[nH][nH]c2=O)cc1`, the activity change is 0% (inactive).

For `CC1CCN(CCCNC(=O)CN2C(=O)CSc3ccc(S(=O)(=O)N4CCCCC4)cc32)CC1`, the activity change was -0.367% (inactive).

Regarding `Cc1ccc(CN2CCN(Cc3cn(C)nc3-c3ccccc3)CC2CCO)o1` (stereo not drawn), the activity change was 40.4% (inactive).

As to `COc1ccc(C(CCN(Cc2ccc(OC)c(OC)c2)C(=O)CCl)c2ccccc2)cc1` (stereo not drawn), the activity change is -101% (active).

For `CCC(C(=O)OCCN(CC)CC)c1ccccc1` (stereo not drawn), the activity change is -16.3% (inactive).

As for `Cc1[nH]c(N)nc(=S)c1CCCNc1ccccc1`, the activity change is 5.82% (inactive).

As to `COc1ccc(CCNC(=O)Nc2ccc3c(c2)c(=O)n(C)n3C)cc1OC`, the activity change was -16.8% (inactive).

On to `O=C(Nc1c(Br)cc2c(c1Br)Cc1cc([N+](=O)[O-])ccc1-2)C(Cl)Cl`, for which the activity change is 39% (inactive).

For `Clc1ccc(-n2nnnc2-c2cnc(-c3ccccn3)nc2-c2cccs2)cc1`, the activity change is -21.9% (inactive).

Regarding `Cc1cc(C(=O)N/N=C\C(Br)=C\c2ccccc2)c(C)o1`, the activity change is -99% (active).

For the compound `Nc1cc(C(=O)N2CCN(c3ccccc3Cl)CC2)ccc1N1CC2CC(C1)c1cccc(=O)n1C2` (stereo not drawn), the activity change is 14.2% (inactive).

In the case of `CCOC(=O)N1CCN(C(c2ccnc3ccccc23)c2nnnn2-c2c(C)cccc2C)CC1` (stereo not drawn), the activity change is -14.1% (inactive).

Consider `COc1ccc(Cl)cc1C(=O)NNC(=S)NC(=O)/C=C/c1ccco1`, for which the activity change was 26.9% (inactive).

`CC(CC(=O)N1CCN(S(=O)(=O)c2ccccc2)CC1)n1cncn1` (stereo not drawn): the activity change is -19.9% (inactive).

Regarding `COCCSc1nnc(NC(=O)CCS(=O)(=O)Cc2ccccc2)s1`, the activity change was 1.75% (inactive).

Turning to `Cc1cc(C)nc(-n2ncc3c2CC(c2ccc(C(C)C)cc2)CC3=O)n1` (stereo not drawn), the activity change was -85.9% (active).

With `COc1ccc([C@H]2CC(=O)C[C@@H](CCn3cc(CC4CCCC4)nn3)O2)cc1`, the activity change was 10.9% (inactive).

On to `CSCCC(NC(=O)COc1ccccc1)C(=O)OCCOc1ccc(F)cc1` (stereo not drawn), for which the activity change was 5.31% (inactive).

In the case of `CCN1CCCC1Cn1cnc2c([nH]c3cc(OC)ccc32)c1=O` (stereo not drawn), the activity change was -21.8% (inactive).

With `CC(=O)NC(NC(=S)Nc1c(C)n(C)n(-c2ccccc2)c1=O)C(Cl)(Cl)Cl` (stereo not drawn), the activity change is 0% (inactive).

Turning to `C[C@H](NC(=O)[C@@H]1CCCN1C(=O)[C@@H]1CCCN1C(=O)c1ccccc1)c1ccccc1`, the activity change was 9.38% (inactive).

`Cc1nc(-c2ccc([N+](=O)[O-])cc2)c(-c2ccccc2)o1`: the activity change was -1.34% (inactive).

Consider `CC(C)C1N=C2c3ccccc3N=C(SCC(=O)c3ccc(O)c(O)c3)N2C1=O` (stereo not drawn), for which the activity change was 41.9% (inactive).

On to `O=C(C[C@H]1CC[C@H]2[C@@H](COC[C@H](O)CN2C(=O)c2ccccn2)O1)N1CCN(c2ccccc2)CC1`, for which the activity change is 18.8% (inactive).

Regarding `CN(c1ccc(OCC(=O)NC2=NCCS2)cc1)S(=O)(=O)c1ccc(F)cc1`, the activity change was 12% (inactive).
